For this experiment, the target named is Shiga toxin 2 (Escherichia coli O157:H7) (UniProt P09385+P09386). As to the kind of experiment: E. coli 0.157:H7 Shiga Toxin SOP - stx2 screening assay. Set-up: scale not given: direction of the effect not stated beside the values. It is filed as functional. As to conditions: 30 µM.
On to `O=C(c1cccc(OC2CCCC2)c1)N1CCCC(n2cncn2)C1` (stereo not given), for which the Percent Effect turned out to be 16.8%.
To `O=S1(=O)CCCN1Cc1coc(-c2cccs2)n1` belongs 0.853%; to `O=C(NCC1CCOC1)c1ccc(OCC(F)(F)F)nc1` (stereo not given), -17.6%; to `CNS(=O)(=O)Cc1ccc(CNc2cncc(-n3cccn3)n2)cc1`, -15.6%.
As for `CCCNC(=O)NC(=O)CN(CC(C)O)c1ccccc1` (stereo not given), the Percent Effect is 20.6%.
To `Cc1nn(C)c(N2CCOCC2)c1CNC(C)c1cccnc1` (stereo not given) belongs 9.24%; to `CN(C)c1nccc(N2CCO[C@H]3CN(CC4CCOCC4)C[C@H]32)n1`, -89.3%; to `Cc1noc(C)c1CN(C)C(=O)NC1CCN(c2ncccn2)CC1`, 9.61%.
In the case of `Cc1cnc(N)c(C(=O)C2CCN(C(=O)c3ccccc3F)CC2)c1`, the Percent Effect was -8.93%.
To `NC(=O)N1CCC2(CC1)CN(Cc1cccnc1)C(=O)CO2` belongs -1.38%; to `CCc1nc(CN2CCCN(C(=O)c3cn[nH]c3CC)CC2)cs1`, -78.4%.
To `CCc1nc(CN(CC(N)=O)C(C)C)cs1` belongs -3.84%; to `CC(C)(C)c1nnc(CN2CCCC(Cn3cncn3)C2)o1` (stereo not given), 13%.
To `O=c1nc(SCc2ccncc2)c2c(n1CCO)CCCC2` belongs -5.81%; to `CNC(=O)[C@@]12CCO[C@@H]1CCN(S(=O)(=O)c1cccc(C)c1)C2`, 9.63%; to `COc1ccc2c(c1)CN(Cc1nc3c(cnn3C)c(=O)[nH]1)CC2`, -3.66%.
With `COC(=O)CC(c1ccc(OC)c(OC)c1)c1oc(C)cc(=O)c1O` (stereo not given), the Percent Effect was -7.17%.
For `CC(C)c1nc(C2CCCN2CCCc2nc3ccccc3o2)no1` (stereo not given), the Percent Effect is 17.3%.
In the case of `CC(=O)N1CCN(C(=O)C(C)n2cncn2)CC1` (stereo not given) it was 1.67%.
In the case of `Cc1[nH]/c(=N\C(=O)c2csc(NCC(C)C)n2)sc1C` it was 12%.
On to `CC[C@@]1(O)CCN(C(=O)c2ccc(SC)cc2)C[C@H]1O`, for which the Percent Effect came out at 5.8%.
In the case of `CC(NC(=O)NCCCO)c1ccc2c(c1)OCCO2` (stereo not given) it was -10.2%.
To `Cn1nnc2c1C(COCc1ccccn1)CN(C(=O)c1cccs1)C2` (stereo not given) belongs 13.7%; to `Cc1ccc(C)c(-c2csc(N)c2C#N)c1`, 4.18%.
Turning to `CC(=O)N1[C@@H](C(=O)NCC2CC2)C[C@@H]2CN(Cc3ccco3)C[C@@H]21`, the Percent Effect was -11.8%.
Turning to `COCCN1CCc2cc(C(=O)N(C)C)c(NC(C)C)nc2CC1`, the Percent Effect was -20%.
To `CCn1cnnc1CNC(=O)N(C)Cc1ccc2c(c1)OCCO2` belongs 13.4%; to `Cc1noc(C)c1CNC(=O)N1CCN(Cc2cscn2)CC1`, 1.78%; to `Cc1cc(CN2CCCC2Cn2cncn2)no1` (stereo not given), -0.0947%.
In the case of `COc1ccc(C(=O)N2CCCCC2c2nc(C)cs2)nn1` (stereo not given) it was -31.3%; in that of `Cc1nc(-c2ccsc2)ccc1C(=O)O`, -2.78%.
To `Cc1cc2n(n1)CC(CNC1CCN(Cc3ccccc3C)CC1)CN2` (stereo not given) belongs -38.1%.
Regarding `c1ccc(-n2cc(CN3CCCC(Cn4cncn4)C3)nn2)cc1` (stereo not given), the Percent Effect was -48.9%.
As for `CCn1nc(C)c2ncnc(NCCCN3CCOCC3)c21`, the Percent Effect is -33.6%.
To `Cc1nn(C)c(N(C)C)c1CNCC(O)COc1ccc(F)cc1` (stereo not given) belongs 8.48%.
To `CC(C)CN1C(=O)C2(CCN(Cc3nccs3)C2)c2ccccc21` (stereo not given) belongs -65.4%; to `CC(C)S(=O)(=O)c1nnc(CCNC(=O)OC(C)(C)C)o1`, -59.2%.
To `CCCNC(=O)N1CCN(Cc2cc(C)no2)CC1` belongs 17.7%; to `O=C(CSc1ccc(F)c(F)c1)NS(=O)(=O)c1ccc2c(c1)OCCO2`, 10.6%.
Turning to `Cn1ccnc1CN1CCC2(COCCN(Cc3ccsc3)C2)C1` (stereo not given), the Percent Effect was -19.8%.

These data come from ChEMBL document CHEMBL3988442, “University of Dundee, Small-Polar-MMV Screening Library” (2021).
